Reference: PubChem BioAssay (EPA / NIEHS)
Activity calls are given as the source filed them. The calls were made as follows: active = hit-call score of the fitted dose curve at least 0.9, where 1 is the maximum; inactive = score below 0.9.

assay: ATG_M_61_CIS: Attagene CIS-FACTORIAL HepG2 Assay for M61 Transcription Factor (Internal Marker) (AID 2282937); details: HepG2 Attagene CIS-FACTORIAL M61 internal marker reporter; actives raise or lower the signal
Outline: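 Readout is reporter mRNA by RT-PCR, fluorescent primer extension and capillary electrophoresis, with gain or loss fitted relative to DMSO. Transfected HepG2 cells carrying endogenous-TF-driven cis reporters were exposed to chemicals for 24 hours.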

outcome, inactive:
O=C1CCCCCCCCCCCCCC1
CCCC(=O)OC/C=C(\C)CCC=C(C)C
CCCCCCC(O)CCCCCCCCCCC(=O)OC (centres undefined)
COC(=O)c1ccccc1
C/C=C(\C)C(=O)OCC/C=C\CC
CC/C=C\CC/C=C/C(OCC)OCC
CN1CCCC1
CCO[Si](CCCN)(OCC)OCC
CCCCCCC1CCC(=O)O1 (centres undefined)
CCC(=O)OCc1ccc(OC)cc1
CCC(C)=NO
C=C1CC[C@H]2C[C@@H]1C2(C)C
Cc1cc2nc3c(=O)[nH]c(=O)nc-3n(C[C@H](O)[C@H](O)[C@H](O)CO)c2cc1C
Cc1cc(-n2nc3ccc(Cl)cc3n2)c(O)c(C(C)(C)C)c1
CCCCCCC1CCCC(=O)O1 (centres undefined)
c1ccc(CNc2ncnc3nc[nH]c23)cc1
CC(=O)Nc1c(I)c(NC(C)=O)c(I)c(C(=O)O)c1I
CC(C)=CCOC(=O)c1ccccc1
CC(=O)CCc1ccccc1
CNC[C@H](O)[C@@H](O)[C@H](O)[C@H](O)CO
c1ccc2c(c1)Oc1ccccc1S2
CCCCCC[C@@H](O)C/C=C\CCCCCCCC(=O)O
CC[N+](CC)(CC(=O)Nc1c(C)cccc1C)Cc1ccccc1 (tested in a mixture with another compound)

assay: ATG_EGR_CIS: Attagene CIS-FACTORIAL HepG2 Assay for human Early Growth Response 1 (EGR1) (AID 2282938); details: HepG2 Attagene CIS-FACTORIAL EGR reporter mRNA; actives raise or lower the signal
Outline: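 After 24 h compound exposure, RNA from reporter-transfected HepG2 cells was reverse-transcribed, PCR-amplified, fluorescently labelled and resolved by capillary electrophoresis. EGR1 reporter transcript changes, up or down, were fitted against DMSO, reflecting endogenous transcription-factor activity.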

outcome, inactive:
CNC(=C[N+](=O)[O-])NCCSCc1csc(CN(C)C)n1
O=C1CCCCCCCCCCCCCC1
CCCC(=O)OC/C=C(\C)CCC=C(C)C
CCCCCCC(O)CCCCCCCCCCC(=O)OC (centres undefined)
O=C(O)/C=C/C(=O)O
O=S(=O)(O)c1cccc2ccccc12
C/C=C(\C)C(=O)OCC/C=C\CC
CC/C=C\CC/C=C/C(OCC)OCC
CN1CCCC1
O=[N+]([O-])c1ccccc1C(F)(F)F
CCC(C)=NO
COc1cccc(OC)c1C(=O)O
CCCCCC1CCCC(=O)O1 (centres undefined)
COC(=O)[C@]1(C)CCC[C@@]2(C)[C@H]1CC=C1C=C(C(C)C)CC[C@@H]12
Cc1cc2nc3c(=O)[nH]c(=O)nc-3n(C[C@H](O)[C@H](O)[C@H](O)CO)c2cc1C
Cc1cc(-n2nc3ccc(Cl)cc3n2)c(O)c(C(C)(C)C)c1
O=C(OCc1ccccc1)c1ccccc1
CCCCCCC1CCCC(=O)O1 (centres undefined)
c1ccc(CNc2ncnc3nc[nH]c23)cc1
NC(=O)c1ccc(N)cc1
CC(C)=CCOC(=O)c1ccccc1
CC(C)(C)NC(=O)[C@@H]1CN(Cc2cccnc2)CCN1C[C@@H](O)C[C@@H](Cc1ccccc1)C(=O)N[C@H]1c2ccccc2C[C@H]1O
Oc1cccc2ccccc12
Oc1ccc(Oc2ccccc2)cc1
CC(=O)CCc1ccccc1
CNC[C@H](O)[C@@H](O)[C@H](O)[C@H](O)CO
CN(C)c1ccc(C(c2ccccc2)c2ccc(N(C)C)cc2)cc1

assay: ATG_M_19_CIS: Attagene CIS-FACTORIAL HepG2 Assay for M19 Transcription Factor (Internal Marker) (AID 2282939); details: HepG2 Attagene CIS-FACTORIAL M19 internal marker reporter; actives raise or lower the signal
Outline: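 HepG2 cells transiently transfected with cis-regulated multiple reporter transcription units were dosed for 24 h; reporter mRNA was quantified by RT-PCR, 6-FAM primer-extension labelling, HpaI digestion and capillary electrophoresis, with bidirectional fitting against DMSO baseline.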

outcome, inactive:
CNC(=C[N+](=O)[O-])NCCSCc1csc(CN(C)C)n1
O=C1CCCCCCCCCCCCCC1
CCCC(=O)OC/C=C(\C)CCC=C(C)C
CCCCCCC(O)CCCCCCCCCCC(=O)OC (centres undefined)
COC(=O)c1ccccc1
O=C(O)/C=C/C(=O)O
O=S(=O)(O)c1cccc2ccccc12
C/C=C(\C)C(=O)OCC/C=C\CC
CC/C=C\CC/C=C/C(OCC)OCC
C=CCOCC(CC)(CO)COCC=C
CN1CCCC1
CCO[Si](CCCN)(OCC)OCC
CCCCCCC1CCC(=O)O1 (centres undefined)
O=[N+]([O-])c1ccccc1C(F)(F)F
CCC(=O)OCc1ccc(OC)cc1
CCc1cc(C(N)=S)ccn1
CCC(C)=NO
COc1cccc(OC)c1C(=O)O
C=C1CC[C@H]2C[C@@H]1C2(C)C
CCCCCC1CCCC(=O)O1 (centres undefined)
COC(=O)[C@]1(C)CCC[C@@]2(C)[C@H]1CC=C1C=C(C(C)C)CC[C@@H]12
Cc1cc2nc3c(=O)[nH]c(=O)nc-3n(C[C@H](O)[C@H](O)[C@H](O)CO)c2cc1C
Cc1cc(-n2nc3ccc(Cl)cc3n2)c(O)c(C(C)(C)C)c1
O=C(OCc1ccccc1)c1ccccc1
CCCCCCC1CCCC(=O)O1 (centres undefined)
c1ccc(CNc2ncnc3nc[nH]c23)cc1
NC(=O)c1ccc(N)cc1
CC(=O)Nc1c(I)c(NC(C)=O)c(I)c(C(=O)O)c1I
CC(C)=CCOC(=O)c1ccccc1
CC(C)(C)NC(=O)[C@@H]1CN(Cc2cccnc2)CCN1C[C@@H](O)C[C@@H](Cc1ccccc1)C(=O)N[C@H]1c2ccccc2C[C@H]1O
Oc1cccc2ccccc12
C=CN1CCCCCC1=O
Oc1ccc(Oc2ccccc2)cc1
CC(=O)CCc1ccccc1
CNC[C@H](O)[C@@H](O)[C@H](O)[C@H](O)CO
CN(C)c1ccc(C(c2ccccc2)c2ccc(N(C)C)cc2)cc1
c1ccc2c(c1)Oc1ccccc1S2
CCCCCC[C@@H](O)C/C=C\CCCCCCCC(=O)O
CC[N+](CC)(CC(=O)Nc1c(C)cccc1C)Cc1ccccc1 (tested in a mixture with another compound)
